# TDP1 inh: blocks human tyrosyl-DNA phosphodiesterase 1. Potency, µM (doses to about 130 µM), for inactives: top-dose activity change, negative = inhibition, hits mostly inhibitors. actives 0.28% (n = 350,000). AID 485290. recombinant TDP1, AlphaScreen DNA substrate cleavage; note: nearly all actives have a fitted effect of over 40% in size
# Target sequence (Q9NUW8 whole entry, looked up): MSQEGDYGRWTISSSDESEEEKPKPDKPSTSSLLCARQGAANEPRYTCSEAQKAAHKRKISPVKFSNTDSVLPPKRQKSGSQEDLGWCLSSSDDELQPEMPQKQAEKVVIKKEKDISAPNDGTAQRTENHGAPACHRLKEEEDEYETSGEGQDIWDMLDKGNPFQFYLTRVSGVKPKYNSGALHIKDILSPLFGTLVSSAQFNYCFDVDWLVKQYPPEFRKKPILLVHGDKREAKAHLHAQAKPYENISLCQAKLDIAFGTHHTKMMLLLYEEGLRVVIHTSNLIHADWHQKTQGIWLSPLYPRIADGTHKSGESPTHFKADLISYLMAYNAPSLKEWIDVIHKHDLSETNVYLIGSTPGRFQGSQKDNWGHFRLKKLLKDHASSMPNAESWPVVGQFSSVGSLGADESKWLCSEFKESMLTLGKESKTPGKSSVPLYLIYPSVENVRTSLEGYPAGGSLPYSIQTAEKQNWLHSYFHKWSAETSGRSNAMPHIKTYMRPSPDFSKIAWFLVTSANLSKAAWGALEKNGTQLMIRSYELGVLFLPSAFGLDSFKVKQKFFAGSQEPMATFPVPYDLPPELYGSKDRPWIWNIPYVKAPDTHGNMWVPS
#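 Steps: enzyme plus compound, 15 min RT; add biotin/phosphotyrosine-FITC oligonucleotide (15 nM final), react 5 min; add donor/acceptor beads (10 ug/ml final), 10 min; read AlphaScreen. Tdp1 at 1 nM final.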
# TDP1 cell CPT: DT40-hTDP1 cell growth loss with CPT; chicken DT40 Tdp1-/-;hTDP1 cells + 20 nM CPT, ATP luminescence, 48 h; Potency, µM (doses to about 46.2 µM), for the others: at the top dose activity change, negative = growth inhibition, usual class: inhibitors; actives 12% (n = 420,000); AID 686979; note: nearly all actives have a fitted effect of over 55% in size
#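 Chicken DT40 Tdp1-/- cells stably complemented with human TDP1 were seeded at 400 cells/well in medium containing 20 nM camptothecin, exposed to pin-transferred compounds, and grown at 37 °C for at least 48 hr. Viability was read as ATP luminescence.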
# TDP1 cell noCPT: qHTS for Inhibitors of human tyrosyl-DNA phosphodiesterase 1 (TDP1): qHTS in cells in absence of CPT. DT40 Tdp1-/- hTDP1 cells, no CPT, ATP luminescence, 48 h. actives 15% (n = 420,000). AID 686978, 2013. Potency, µM (doses to about 46.2 µM), inactives show top-dose activity change, negative = growth inhibition, usual class: inhibitors; note: nearly all actives have a fitted effect of over 55% in size
#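 Compound effects on proliferation are scored in DT40 Tdp1-/-;hTDP1 cells in the absence of CPT. ATP levels (CellTiter-Glo luminescence) are recorded after a ≥48 hr, 37 °C incubation.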
# VP16 counter: inhibits Gal4-VP16 luciferase reporter, ROR gamma counter-screen; Drosophila S2 Gal4-VP16 UAS-luciferase, luminescence, 20 h; Potency, µM (doses to about 53.6 µM), inactives show at the top dose activity, negative = inhibition, most hits filed as inhibitors; actives 3.5% (n = 310,000); AID 2546;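 note: Gal4-VP16 expression switched on by copper sulfate through the metallothionein promoter; nearly all actives have a fitted effect of over 50% in size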
# RORgamma inh: ROR gamma (mouse) transcription inhibition | Drosophila S2 Gal4-RORgamma UAS-luciferase reporter, 20 h | actives 5.4% (n = 310,000) | AID 2551 | Potency, µM (doses to about 53.6 µM), without a hit: top-dose activity change, negative = inhibition, usual class: inhibitors | P51450; note: nearly all actives have a fitted effect of over 60% in size
#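 ROR gamma transcriptional activity was tracked as Gal4-UAS luciferase output in stably transfected Drosophila Schneider cells, with compound added 1 hr before 700 uM copper sulfate induction and a 20 hr ambient-temperature incubation.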
# Numbers without * were called inactive; ? = inconclusive; . = not tested or not shown; [ ] = remark or other dose. Hits are enriched below; roughly 19% of the tested compounds scored in any of these assays. Calls come from the whole dose curve; as a rule, active = well fitted curve in the direction sought with a large enough effect; inconclusive = small, poorly fitted or top-dose-only effect, or another doubt; inactive = no such curve, though single readings can be large; an effect the other way counts as inactive or inconclusive. % is set by controls: 0 for no effect and ±100 for the full control effect; potency is the fitted concentration of half-maximal effect.
SMILES,TDP1 inh,TDP1 cell CPT,TDP1 cell noCPT,VP16 counter,RORgamma inh
COc1ccc(-c2ccc(NS(=O)(=O)c3cc(C)c(C)cc3C)cc2)nn1,5%,21µM*,?,.,.
CC(=O)N1CCc2cc(S(=O)(=O)Nc3ccc(C)cc3)ccc21,.,?,?,-23%,?
CCOc1cc(/C=N/NC(=O)Cn2nc([N+](=O)[O-])cc2C)cc(Br)c1OCc1ccccc1C,4%,23µM*,?,-18%,?
Nc1nc(=S)c2ncn([C@H]3O[C@@H](CO)[C@@H](O)[C@@H]3O)c2[nH]1,11%[21 µM],.,.,-4%[17 µM],-2%[16.9 µM]
C/C(=N\Nc1ccccn1)c1ccc(C#N)cc1,6%,-2%,-10%,-7%,-37%
Cc1ccc(-c2nc(C)sc2CC(=O)OCC(=O)Nc2cccc([N+](=O)[O-])c2)cc1,5%,-22%,-28%,-2%,-15%
CCC(C)c1ccc(NC(=S)NCc2ccccc2OC)cc1 (stereo not given),-7%,?,23µM*,8.9µM*,2.2µM*
CC(=O)N1c2ccc(S(=O)(=O)N3CCC(C(=O)Nc4cccc(Cl)c4C)CC3)cc2CC1C (stereo not given),5%,15µM*,23µM*,.,.
CCOCCCNC(=O)c1cc(Sc2cccc(Cl)c2)nc2ccccc12,0%,?,15µM*,.,.
CCOC(=O)c1sc(N)c(C(=O)Nc2ccccc2OC)c1C,-5%,2.9µM*,2.9µM*,-7%,-29%
CCOCCCNC(=O)C1c2ccccc2Oc2ccccc21,.,-24%,-22%,-2%,-15%
O=c1cc(-c2ccccc2)oc2cc(OCc3ccccc3)cc(O)c12,6%,-8%,-19%,1%,-2%
C[C@@H](C(=O)NCCF)[C@H]1C[C@]1(C)[C@H](NC(=O)OCc1ccccc1)c1ccccc1,4%,.,.,1%,7%
OCCCNc1nc(-c2ccc(Cl)cc2)nc2ccccc12,.,-18%,?,-1%,21%
CCCCOc1cc(NCc2ccccc2)c2ncn(C(C)C)c2c1,12%,23µM*,21µM*,.,.
CC(C)Cn1c(-c2ccco2)n[nH]c1=S,4%,-5%,-4%,?,10µM*
CC(C)(C)c1cc(C(=O)O)n[nH]1,2%,-24%,-2%,12%,6%
Cc1ccc2[nH]c(-c3ccccc3)c(CN3CCOCC3)c(=O)c2c1,2%,?,?,0%,14%
C=CCn1c(=O)c(C(=O)Nc2ccc(C)cc2)c(O)c2ccccc21,.,18µM*,12µM*,2%,-15%[1.91 µM]
COc1ccc(C2CC(=O)C=C3c4ccc(OC)cc4CCC32)cc1 (stereo not given),.,?,26µM*,.,.
N#C/C(=C\c1ccc(N2CCOCC2)o1)C(=O)NCC1CCCO1 (stereo not given),3%,-22%,-17%,-2%,3%
Cc1ccc(N2C(=O)c3cccc4c(N)ccc(c34)C2=O)c2cccnc12,.,0.0082µM*,0.021µM*,?,?
COc1ccc(OCc2cc(C(=O)N(C)CCC3CCOCC3)no2)c(Cl)c1,2%,?,?,?,?
CN(CC(=O)Nn1cnnc1)S(=O)(=O)c1ccccc1,-2%,-3%,1%,4%,8%
CCCCCn1c(CCNC(=O)c2cccc(C)c2)nc2ccccc21,9%,21µM*,18µM*,.,.
SMILES,TDP1 inh,TDP1 cell CPT,TDP1 cell noCPT,VP16 counter,RORgamma inh
Cc1ccc(-c2nc(C(=O)NCC3CCCO3)cc3c2[nH]c2ccccc23)cc1 (stereo not given),.,2.3µM*,1.8µM*,-8%,46%
COc1ccc(C)cc1NC(=O)CCc1c(C)nn(-c2ccc(N3CCCCC3)nn2)c1C,12%,?,26µM*,-1%,12%
CN(c1ccc(C(=O)Nc2ccc(Cl)cn2)cc1)S(=O)(=O)c1ccccc1,0%,?,21µM*,?,-30%
COc1ccc(NC(=O)CSc2ccccc2)c([N+](=O)[O-])c1,-1%,-1%,29µM*,-14%,27%
CCc1nc(SCC(=O)Nc2cc(C)on2)c2c(=O)n(C)c(=O)n(C)c2n1,4%,?,?,-7%,-8%
O=C(N/N=C/c1ccc2c(c1)OCO2)c1ccc(NC(=O)c2ccc(F)cc2)cc1,-5%,?,?,0%,10µM*
Cc1ccc(-c2csc(NC(=O)C[n+]3cc(-c4ccccc4)n4c3CCC4)n2)cc1,.,21µM*,18µM*,-1%,37%
COc1ccc2oc(=O)c(-c3nnc(NCc4ccco4)s3)cc2c1,-7%,5.8µM*,3.7µM*,11%,18%
COC(=O)Cc1ccc(NC(=S)NCc2ccccc2OC)cc1,4%,?,?,25µM*,8.9µM*
Cc1ccc(N2CC(NC(=O)C3CCCCC3)CC2=O)cc1 (stereo not given),-5%,-3%,1%,.,.
Cc1cc(C(=O)Nc2nc(C)c(C(=O)N(C)C)s2)ccc1[N+](=O)[O-],-3%,-14%,-20%,?,?
Cc1cccc(Oc2cc([N+](=O)[O-])cc3c2C(=O)Nc2ccccc2O3)c1,3%,?,13µM*,-17%,?
COc1ccccc1CNC(=O)c1oc2c(c1C)-c1nn(Cc3ccc(Cl)cc3)cc1CC2,0%,16µM*,21µM*,.,.
Cn1c(SCC(=O)Nc2ccc3c(c2)OCCO3)nnc1-c1ccco1,4%,13%,3%,-4%,24%
CCCCCNc1nc2sc3c(c2c(=O)n1-c1cccc(Cl)c1)CCN(C)C3,10%,12µM*,12µM*,7%,8%

# Assay outcomes: PubChem BioAssay, National Center for Advancing Translational Sciences (NCATS)
